# Results from PubChem BioAssay (Tox21).
# Where “and” joins values, the source holds several entries; their conditions need not be identical. Identical values can stand only once. Records with an inconclusive call do not appear. Entries that show only a call come without a potency. Some structures have more than one record in an assay (separate samples or runs), and their calls can disagree. Calls of active or inactive are those of the source. Unless noted, the call rests on the fitted dose curve; in most records, active means well fitted curve in the direction sought with a large enough effect in the repeat runs; inconclusive means weak or mixed curves; inactive means no such curve, though single readings can be large; an effect the other way counts as inactive or inconclusive.
# Tests used:
# [1] = qHTS assay to identify small molecule antagonists of the thyroid receptor (TR) signaling pathway - cell viability counter screen (AID 743064); further: nearly all actives have a fitted effect of over 50% in size
# Procedure, shortened: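 CellTiter-Fluor readout, 30 min at 37 °C/5% CO2, following 23.5 h incubation of GH3.TRE-Luc cells with test compound and 1 nM T3 (final).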
# [2] = qHTS assay to identify small molecule antagonists of the thyroid receptor (TR) signaling pathway (AID 743065); further: series mostly up to about 70 µM; nearly all actives have a fitted effect of over 55% in size
# Procedure, shortened: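 GH3.TRE-Luc rat pituitary cells carrying two TR response elements driving luciferase were plated for 4 h, given compound plus 1 nM T3 (final), and incubated 23.5 h at 37 C. ONE-Glo luminescence measured reporter inhibition; CellTiter-Fluor fluorescence tracked cytotoxicity.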
# [3] = tested on: thyroid hormone receptor (rat, GH3 cells); test: qHTS assay to identify small molecule agonists of the thyroid receptor (TR) signaling pathway (AID 743066; calls by dose curve)
# [4] = qHTS assay to identify small molecule antagonists of the estrogen receptor alpha (ER-alpha) signaling pathway - cell viability counter screen (AID 743074; calls by dose curve; further: nearly all actives have a fitted effect of over 45% in size)
# [5] = target: Estrogen receptor (Homo sapiens) (UniProt P03372); test: qHTS assay to identify small molecule agonists of the estrogen receptor alpha (ER-alpha) signaling pathway (AID 743075; calls by dose curve)
# [6] = target: Estrogen receptor (Homo sapiens) (UniProt P03372); test: qHTS assay to identify small molecule agonists of the estrogen receptor alpha (ER-alpha) signaling pathway using the BG1 cell line (AID 743079); further: nearly all actives have a fitted effect of over 20% in size; further: potency means the concentration at half of the fitted maximal effect
# [7] = qHTS assay to identify small molecule antagonists of the estrogen receptor alpha (ER-alpha) signaling pathway using the BG1 cell line (AID 743080; calls by dose curve;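 further: BG1 cells stimulated with 17beta-estradiol alongside compound; series mostly up to about 70 µM; nearly all actives have a fitted effect of over 25% in size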)
# Procedure, shortened: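 Luminescence from a 4×ERE-luciferase reporter in BG1-Luc-4E2 cells served as read-out. Cells, pre-cultured 5 days in stripped-serum phenol-red-free medium, were exposed to compound with 17beta-estradiol co-stimulation for 21.5 h at 37 C.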
# [8] = qHTS assay to identify small molecule antagonists of the estrogen receptor alpha (ER-alpha) signaling pathway using the BG1 cell line - cell viability counter screen (AID 743081);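 further: compound given together with 17beta-estradiol as the ER stimulus; series mostly up to about 70 µM; nearly all actives have a fitted effect of over 45% in size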
# Aromatase (Homo sapiens) = Aromatase (Homo sapiens) (UniProt P11511); test: qHTS assay to identify aromatase inhibitors (AID 743083); further: series mostly up to about 70 µM; nearly all actives have a fitted effect of over 55% in size
# [9] = qHTS assay to identify aromatase inhibitors - cell viability counter screen (AID 743084);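 further: cells stimulated with testosterone during compound exposure; nearly all actives have a fitted effect of over 55% in size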
# [10] = target: Aryl hydrocarbon receptor (Homo sapiens) (UniProt P35869); test: qHTS assay to identify small molecule that activate the aryl hydrocarbon receptor (AhR) signaling pathway (AID 743085);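 further: HG2L7.5c1 human HepG2 liver cells with stably integrated DRE-driven firefly reporter; series mostly up to about 70 µM; nearly all actives have a fitted effect of over 15% in size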
# Procedure, shortened: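 Stably transfected human liver carcinoma cells (HG2L7.5c1; 20 DRE-firefly luciferase) were incubated 5 h, dosed, and kept 24 h at 37C. Agonism was scored from increased luciferase luminescence.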
# [11] = qHTS assay to identify small molecule that activate the aryl hydrocarbon receptor (AhR) signaling pathway - cell viability counter screen (AID 743086);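 further: HepG2 liver cells carrying the AhR DRE luciferase reporter; series mostly up to about 70 µM; nearly all actives have a fitted effect of over 45% in size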
# Procedure, shortened: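 HepG2-AhR-luc (HG2L7.5c1) cells, 4000/well, were preincubated 5 h at 37C, exposed to compound in qHTS format for 24 hr at 37C, then given CellTiter-Fluor for 30 min; viability was read as fluorescence in the reporter wells.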
# [12] = qHTS assay to identify small molecule antagonists of the peroxisome proliferator-activated receptor gamma (PPARg) signaling pathway - cell viability counter screen (AID 743194); further: nearly all actives have a fitted effect of over 55% in size
# Procedure, shortened: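 PPARg-UAS-bla HEK293H cells were plated, rested 5 h at 37 C, then treated with compounds plus rosiglitazone (50 nM final) for 17 h at 37 C; viability was then read by CellTiter-Glo luminescence after 30 min at room temperature.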
# [13] = qHTS assay for small molecule agonists of the antioxidant response element (ARE) signaling pathway (AID 743202; active means well fitted activation curve with a large enough effect in the signal ratio in the repeat runs, not every such curve was filed as active; the % refers to the signal ratio)
# Procedure, shortened: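 Read-out: LiveBLAzer B/G FRET substrate fluorescence after 2 h at room temperature, following 16 h compound treatment at 37 C of HepG2 cells carrying an ARE-driven beta-lactamase reporter.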
# [14] = qHTS assay for small molecule agonists of the antioxidant response element (ARE) signaling pathway - cell viability counter screen (AID 743203; calls by dose curve; further: nearly all actives have a fitted effect of over 55% in size)
# Procedure, shortened: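 ARE-bla HepG2 cells were plated, rested 5 h at 37C/5% CO2, then exposed to compounds in DMSO for 16 h. Viability was read as CellTiter-Glo luminescence after 30 min at room temperature, in the same wells as the ARE screen.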
# [15] = qHTS assay for small molecule activators of the heat shock response signaling pathway - cell viability counter screen (AID 743209); further: nearly all actives have a fitted effect of over 50% in size
# Procedure, shortened: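 HSE-bla HeLa cells plated overnight, then exposed to Tox21 compounds (23 nL in DMSO) for 5 h at 37 C. After the bla reporter read, CellTiter-Glo was added in the same wells and luminescence read after 30 min at room temperature.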
# [16] = qHTS assay for small molecule activators of the heat shock response signaling pathway (AID 743210; active means well fitted activation curve with a large enough effect in the signal ratio in the repeat runs, with a control signal flat, not every such curve was filed as active; the % refers to the signal ratio; further: series mostly up to about 63 µM)
# Procedure, shortened: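 HSE-bla HeLa cells (beta-lactamase reporter under heat shock response elements) were exposed to compounds for 5 h at 37 C, then loaded with LiveBLAzer B/G FRET substrate for 2.5 h at room temperature before fluorescence reading.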
# [17] = target: Peroxisome proliferator-activated receptor gamma (Homo sapiens) (UniProt P37231); test: qHTS assay to identify small molecule agonists of the peroxisome proliferator-activated receptor gamma (PPARg) signaling pathway (AID 743094; active means well fitted activation curve with a large enough effect in the signal ratio in the repeat runs, not every such curve was filed as active; the % refers to the signal ratio)
# Procedure, shortened: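 GeneBLAzer PPARg UAS-bla HEK293H cells were plated, rested 5 h, then exposed to compounds for 17 h at 37C. Beta-lactamase activity was read by LiveBLAzer B/G FRET substrate fluorescence after 1 h at room temperature.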
# [18] = target: Peroxisome proliferator-activated receptor gamma (Homo sapiens) (UniProt P37231); test: qHTS assay to identify small molecule antagonists of the peroxisome proliferator-activated receptor gamma (PPARg) signaling pathway (AID 743191; calls by dose curve; further: series mostly up to about 63 µM; nearly all actives have a fitted effect of over 30% in size)
# Procedure, shortened: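 GeneBLAzer PPARg UAS-bla HEK293H cells carrying a UAS-driven beta-lactamase reporter were plated at 3000 cells/well, preincubated 5 h at 37C, then given compound for 17 h at 37C; LiveBLAzer B/G FRET substrate was read after 1 h at room temperature.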
# [19] = target: Estrogen receptor (Homo sapiens) (UniProt P03372); test: qHTS assay to identify small molecule antagonists of the estrogen receptor alpha (ER-alpha) signaling pathway (AID 743069; active means well fitted curve in the direction sought with a large enough effect in the signal ratio in the repeat runs, not every such curve was filed as active; the % refers to the signal ratio)
# Procedure, shortened: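 HEK293 cells stably carrying an ER-alpha-UAS-bla beta-lactamase reporter were pre-cultured overnight in 2% charcoal-stripped FBS medium. Test compounds in DMSO were added together with 17beta-estradiol for 18 hr at 37C. Read-out was fluorescence after 2 hr with LiveBLAzer B/G FRET substrate at room temperature.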
# Chain of Aryl hydrocarbon receptor (Homo sapiens) (P35869 whole entry, looked up): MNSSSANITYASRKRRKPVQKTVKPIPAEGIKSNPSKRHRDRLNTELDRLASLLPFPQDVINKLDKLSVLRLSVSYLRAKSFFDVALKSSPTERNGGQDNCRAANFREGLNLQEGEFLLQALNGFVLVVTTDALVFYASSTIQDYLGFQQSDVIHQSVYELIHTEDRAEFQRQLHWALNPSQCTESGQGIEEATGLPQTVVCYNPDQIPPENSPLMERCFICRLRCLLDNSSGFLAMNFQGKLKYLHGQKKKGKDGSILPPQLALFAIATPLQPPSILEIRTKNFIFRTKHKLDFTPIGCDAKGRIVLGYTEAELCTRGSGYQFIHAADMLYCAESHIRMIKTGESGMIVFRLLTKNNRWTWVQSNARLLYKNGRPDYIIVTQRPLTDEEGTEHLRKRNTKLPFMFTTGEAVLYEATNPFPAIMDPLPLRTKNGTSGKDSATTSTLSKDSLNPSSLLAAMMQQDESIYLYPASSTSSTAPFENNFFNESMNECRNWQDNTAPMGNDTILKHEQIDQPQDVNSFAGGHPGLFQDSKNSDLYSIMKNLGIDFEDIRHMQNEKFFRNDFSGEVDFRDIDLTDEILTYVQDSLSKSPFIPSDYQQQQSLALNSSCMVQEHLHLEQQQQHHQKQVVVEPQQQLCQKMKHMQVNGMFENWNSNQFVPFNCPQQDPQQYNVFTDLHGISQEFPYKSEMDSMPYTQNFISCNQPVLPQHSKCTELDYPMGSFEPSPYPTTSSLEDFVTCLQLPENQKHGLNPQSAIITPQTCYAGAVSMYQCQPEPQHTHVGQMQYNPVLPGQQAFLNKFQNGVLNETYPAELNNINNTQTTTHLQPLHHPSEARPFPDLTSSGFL
# Chain of Estrogen receptor (Homo sapiens) (P03372 whole entry, looked up): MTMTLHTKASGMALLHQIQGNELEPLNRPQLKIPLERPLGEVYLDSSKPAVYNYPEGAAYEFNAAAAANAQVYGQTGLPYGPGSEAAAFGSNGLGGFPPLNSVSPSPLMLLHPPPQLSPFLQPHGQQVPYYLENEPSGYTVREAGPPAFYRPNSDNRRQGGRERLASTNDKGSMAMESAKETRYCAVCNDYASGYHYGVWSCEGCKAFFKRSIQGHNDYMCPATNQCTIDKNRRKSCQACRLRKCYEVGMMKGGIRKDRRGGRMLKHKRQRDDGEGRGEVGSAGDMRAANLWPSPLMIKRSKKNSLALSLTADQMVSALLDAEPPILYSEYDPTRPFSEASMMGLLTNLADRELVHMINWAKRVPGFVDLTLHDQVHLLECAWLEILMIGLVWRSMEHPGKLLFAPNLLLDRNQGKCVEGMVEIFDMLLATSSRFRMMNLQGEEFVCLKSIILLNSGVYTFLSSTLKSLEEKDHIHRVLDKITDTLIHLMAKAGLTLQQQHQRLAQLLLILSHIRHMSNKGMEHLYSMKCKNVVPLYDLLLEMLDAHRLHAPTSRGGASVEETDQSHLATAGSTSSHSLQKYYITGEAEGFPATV
# Chain of Aromatase (Homo sapiens) (P11511 whole entry, looked up): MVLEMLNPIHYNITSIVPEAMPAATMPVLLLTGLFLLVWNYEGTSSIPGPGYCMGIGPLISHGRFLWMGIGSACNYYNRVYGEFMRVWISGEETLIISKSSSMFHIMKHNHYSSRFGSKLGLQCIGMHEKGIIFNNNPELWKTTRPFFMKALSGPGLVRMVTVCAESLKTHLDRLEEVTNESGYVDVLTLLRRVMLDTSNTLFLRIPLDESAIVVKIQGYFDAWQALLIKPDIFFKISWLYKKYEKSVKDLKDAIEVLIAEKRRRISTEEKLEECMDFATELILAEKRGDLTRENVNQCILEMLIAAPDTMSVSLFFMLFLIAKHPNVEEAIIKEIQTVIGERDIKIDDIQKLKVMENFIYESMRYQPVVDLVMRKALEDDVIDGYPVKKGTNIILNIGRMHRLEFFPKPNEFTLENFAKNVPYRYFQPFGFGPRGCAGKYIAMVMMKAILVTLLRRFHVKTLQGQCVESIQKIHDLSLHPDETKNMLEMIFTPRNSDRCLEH
# Chain of Peroxisome proliferator-activated receptor gamma (Homo sapiens) (P37231 whole entry, looked up): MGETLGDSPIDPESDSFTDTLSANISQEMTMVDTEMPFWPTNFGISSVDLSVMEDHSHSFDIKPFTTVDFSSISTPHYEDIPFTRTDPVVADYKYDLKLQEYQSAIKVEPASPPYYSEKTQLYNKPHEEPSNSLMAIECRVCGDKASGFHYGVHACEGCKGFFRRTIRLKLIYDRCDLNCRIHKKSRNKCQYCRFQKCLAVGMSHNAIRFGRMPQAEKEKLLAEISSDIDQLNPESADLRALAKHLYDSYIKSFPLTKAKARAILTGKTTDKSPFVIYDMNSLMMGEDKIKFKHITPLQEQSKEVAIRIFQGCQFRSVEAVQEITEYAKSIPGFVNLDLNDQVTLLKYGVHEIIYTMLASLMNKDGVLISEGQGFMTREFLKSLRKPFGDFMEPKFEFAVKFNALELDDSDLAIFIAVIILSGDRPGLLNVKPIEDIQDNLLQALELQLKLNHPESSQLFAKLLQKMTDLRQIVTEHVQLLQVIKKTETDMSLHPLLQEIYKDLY
Compound,Potency [1],Potency [2],Potency [3],outcome [4],Potency [5],Potency [6],Potency [7],Potency [8],Potency (Aromatase (Homo sapiens)),Potency [9],Potency [10],outcome [11],outcome [12],Potency [13],outcome [14],outcome [15],Potency [16],outcome [17],outcome [18],Potency [19]
C/C=C1/CC2C=CC1C2 (stereo not drawn),inactive,inactive,inactive,inactive,inactive,inactive,inactive,inactive,inactive,inactive,inactive,inactive,inactive,inactive,inactive,inactive,inactive,,,
COc1cc(Cc2cnc(N)nc2N)cc(OC)c1OC,inactive,inactive,inactive,inactive,inactive,inactive,inactive,inactive,inactive,inactive,inactive,inactive,inactive,inactive,inactive,,inactive,inactive,inactive,
O=C(O)CCCCCCCCCCC(=O)O,inactive,inactive,inactive,inactive,inactive,inactive and 61.1 µM (active),inactive,inactive,inactive,inactive,inactive,inactive,inactive,inactive,inactive,inactive,inactive,,,inactive
Cc1cccc(O)c1,inactive,inactive,inactive,,inactive,inactive,inactive,inactive,inactive,inactive,inactive,inactive,inactive,inactive,inactive,inactive,inactive,inactive,inactive,inactive
CC(=O)Nc1ccccc1,inactive,inactive,inactive,inactive,inactive,inactive,inactive,inactive,inactive,inactive,inactive,inactive,inactive,inactive,inactive,,inactive,inactive,inactive,
O=c1[nH]c(=O)n([C@H]2C[C@H](O)[C@@H](CO)O2)cc1Br,inactive,inactive,inactive,inactive,inactive,,,inactive,inactive,inactive,inactive,inactive,inactive,inactive,inactive,inactive,inactive,inactive,inactive,inactive
CCC(O)OC(O)CC (stereo not drawn),inactive,inactive,inactive,inactive,inactive,inactive,inactive,inactive,inactive,inactive,inactive,inactive,inactive,inactive,inactive,inactive,inactive,inactive,inactive,
O=[N+]([O-])c1ccc(/C=C/c2ccc([N+](=O)[O-])cc2S(=O)(=O)O)c(S(=O)(=O)O)c1,inactive,inactive,inactive,inactive,inactive,inactive,inactive,inactive,inactive,inactive,inactive,inactive,inactive,inactive,inactive,inactive,inactive,,inactive,
O=C(OCCOCCOC(=O)c1ccccc1)c1ccccc1,inactive,inactive,inactive,inactive,inactive,inactive,inactive,inactive,inactive,inactive,inactive,inactive,inactive,inactive,inactive,inactive,inactive,inactive,inactive,inactive
O=C=NCCCCCCN=C=O,inactive,inactive,inactive,inactive,inactive,inactive,inactive,inactive,inactive,inactive,inactive,inactive,inactive,inactive,inactive,inactive,inactive,inactive,inactive,inactive
CCc1cccc(C)c1N,inactive,inactive,inactive,inactive,inactive,inactive,inactive,inactive,inactive,inactive,inactive,inactive,inactive,inactive,inactive,inactive,inactive,inactive,inactive,
CCCCCCCCCC,inactive,inactive,inactive,inactive,inactive,inactive,inactive,inactive,inactive,inactive,inactive,inactive,inactive,inactive,inactive,inactive,inactive,inactive,inactive,
Cc1ccc2oc(=O)ccc2c1,inactive,inactive,inactive,inactive,inactive,inactive,inactive,inactive,inactive,inactive,inactive,inactive,inactive,inactive,inactive,inactive,inactive,inactive,inactive,inactive
CCCCCCCCCCCCS,inactive,inactive,inactive,inactive,inactive,inactive,inactive,inactive,inactive,inactive,inactive,inactive,inactive,inactive,inactive,inactive,inactive,inactive,inactive,inactive
O=C(O)c1ccccc1C(c1ccc(O)cc1)c1ccc(O)cc1,inactive,inactive,inactive,,inactive,inactive,inactive,inactive,inactive,inactive,inactive,inactive,,,inactive,,inactive,,inactive,inactive
